The record followed here is PubChem BioAssay AID2732 (Emory University Molecular Libraries Screening Center, 2010).

The whole screen tested about 220,000 compounds, of which about 8,200 (3.7%) were called active. The entries come from a sample that favours actives as a whole. A number with no mark means an inactive call.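 How the source made its calls: active means compounds that reduced the stress-induced luciferase reporter signal by more than about 70% of percent inhibition (limit read from the data); inactive means the rest.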

This test in a line: inhibitors of CHOP promoter induction, primary screen, cell-based, unfolded protein response, luciferase reporter (AID 2732).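 Further: 0% = tunicamycin plus vehicle and 100% = wells without tunicamycin.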 To be noted: CHO-K1 CHOP-promoter luciferase, tunicamycin-induced, 15-18 h; at 10 µM; stronger effect = higher value. For orientation: Reporter assays use an easily measured gene product as a stand-in for the process of interest.
Take `Cc1cnc(C(=O)OCC(=O)NCCCc2ccccc2)cn1`: the inhibition is 4.94%.
With `C=C(C)COc1ccc(-c2n[nH]c(C)c2-c2ccccc2OC)c(O)c1` the figure was 105% (active); with `O=C(/C(=C/c1cccc(Cl)c1)c1nc2ccccc2[nH]1)c1ccccc1`, 92.6% (active); with `O=C(O)c1ccccc1OCc1ccccc1Cl`, -5.39%.
For `Cc1cccc(-c2noc(-c3ccc(F)cc3)n2)c1`, the inhibition was 12%.
`Cc1onc(NC(=O)c2ccc([N+](=O)[O-])o2)c1Br`: the inhibition is -20.6%.
With `CC(C)NC(=O)NNc1c(Cl)cncc1Cl` the figure was 5.99%; with `O=C(CNC(c1ccccc1)c1ccccc1)Nc1ccc(F)cc1`, 23.2%.
With `CSCCC1NC2(C(=O)Nc3ccc(Cl)cc32)[C@@H]2C(=O)N(C3CCCC3)C(=O)[C@H]12` (some centres not stated) the figure was 85.7% (active).
For the compound `NC(=O)c1ccc(-c2csnn2)cc1`, the inhibition was 9.46%.
The result for `O=C1OC(/C=C/c2ccccc2)=NC/1=C/c1ccco1` reads 0.75%; that for `O=C(CN1CCN(S(=O)(=O)c2ccc(F)cc2)CC1)Nc1ccccc1F`, 14.5%; that for `Cc1ccc(-n2c(SCC(=O)Nc3ccc4c(c3)OCO4)nnc2-c2ccccn2)cc1`, 23%.
Take `Cc1ccc(-n2ncc3c(N4CCN(c5ccc(F)cc5)CC4)ncnc32)c(C)c1`: the inhibition is 83.8% (active).
With `CN(CC(=O)Nc1ccc(F)cc1)CC(=O)Nc1ccc(Cl)c(S(=O)(=O)N2CCOCC2)c1` the figure was -2.81%; with `CC(=O)c1sc(NC(=O)c2ccc(C)cc2)nc1C`, -2.78%; with `O=C(Nc1n[nH]c(C(F)(F)F)n1)c1cccs1`, 3.43%.
The result for `S=c1[nH]nc(-c2cccs2)n1/N=C/c1cn(-c2ccccc2)nc1-c1ccc(Cl)cc1` reads 57.5%; that for `C=CCSc1nnc(NC(=O)c2ccc(NC(C)=O)cc2)s1`, 6.97%.
With `CCOC(=O)c1oc2c(CN3CCN(C)CC3)c(O)ccc2c(=O)c1-c1ccc(Br)cc1` the figure was -10.9%; with `COC(=O)c1sc(NC(=S)NC(=O)c2ccc(C)cc2)nc1C`, -2.37%; with `COC(=O)c1c(C)oc(C)c1S(=O)(=O)Nc1ccc(C(C)C)cc1`, 8.63%.
For `O=C(Nc1cc(C(F)(F)F)ccc1Cl)C(=O)N1CCCCC1`, the inhibition is 23.6%.
The result for `COc1ccc(N2CCC(CNC(=S)Nc3c(C)cccc3C)C2)cc1` (configuration not stated) reads 18.6%.
In the case of `Cn1cnc(S(=O)(=O)Nc2ccc3c(c2)OCCO3)c1`, the inhibition is 26.2%.
The result for `O=C(Nc1nnc(SCc2ccc(Cl)cc2Cl)s1)C1COc2ccccc2O1` (configuration not stated) reads 71.3% (active).
Take `C/C(=N\NC(=O)c1cc2c(s1)CCC(C)C2)c1cccnc1` (configuration not stated): the inhibition is 6.64%.
As for `COc1ccc(OCC(O)CNCCNc2nccc(C(F)(F)F)n2)cc1` (configuration not stated), the inhibition was 3.94%.
The result for `CCn1c(SCC(=O)Nc2sc(C)c(C)c2C#N)nnc1C1CC1` reads 5.65%; that for `O=C(c1ccccn1)c1ncc(C(F)(F)F)cc1Cl`, 23.4%; that for `CC(C)CCn1c(CN(C)Cc2ccccc2)nc2c1c(=O)n(C)c(=O)n2C`, 16%.
For the compound `CCC1(CC)Cc2ccccc2-c2nc3ccccc3c(=O)n21`, the inhibition was 16.7%.
With `COc1ccc(S(=O)(=O)N(CC(=O)N/N=C/c2ccccc2C(=O)O)c2ccccc2OC)cc1` the figure was -10.7%; with `O=C1N(c2ccccc2)C(=Nc2ccccc2)SC12CC2`, -17.1%; with `CCOC(=O)c1c(NC(=O)c2ccc(Br)o2)sc2c1CCCC2`, 22.6%.
The result for `COc1ccc(NC(=O)c2cn(-c3ccccc3)nc2SC)cc1` reads 14.6%; that for `Brc1ccc2c(c1)[C@H]1OCC[C@H]1[C@@H](c1cccs1)N2`, 39.4%.
With `C=CS(=O)c1sc(Cl)c(N2CCOCC2)c1[N+](=O)[O-]` (configuration not stated) the figure was 106% (active); with `Cc1nnc(C)c2c(C)n(N)c(C)c12`, 13.9%; with `Cc1ccc(-c2c[n+](=O)c3c(n2[O-])CCC3)cc1`, 17.5%.
As for `CC(C)c1cc(CN2CCOCC2)cc(C(C)C)c1O`, the inhibition is -5.16%.
For the compound `CN(c1ccc2nc3ccccc3c(=O)n2n1)C1CCCCC1`, the inhibition was 84.1% (active).
With `C=C1CCN([C@H](C(=O)NCc2cc(OC)c(OC)c(OC)c2)C(C)C)S(=O)(=O)c2ccccc21` the figure was -3.31%; with `O=C(CCN1C(=O)/C(=C/c2cccs2)SC1=S)NNC(=O)c1cccc(O)c1`, 46.3%; with `CC(NC(=O)C(=O)Nc1nccs1)c1ccccc1` (configuration not stated), 24.1%.
The result for `NC(=O)C1=CN(C2OC(COP(=O)(O)OP(=O)(O)OC[C@H]3O[C@@H](n4cnc5c(N)ncnc54)C(OP(=O)(O)O)[C@H]3O)C(O)C2O)C=CC1` (some centres not stated) reads -6.4%; that for `Nc1nonc1-c1nc2ccccc2n1Cc1ccc(F)cc1`, 84.3% (active); that for `O=C(NCc1ccc(F)cc1)C1CCC(CNc2c(N3CCOCC3)c(=O)c2=O)CC1` (configuration not stated), -4.35%.
The result for `CC1=NN(C(=O)c2ccccc2Br)C(O)(c2cccnc2)C1` (configuration not stated) reads -24.4%; that for `O=C(O)C1=C[C@H](c2cccs2)C[C@H](OCCCCO)O1`, -3.52%; that for `Cc1ccc(O)c(NC(=S)NC(=O)COc2ccc(Br)cc2)c1`, 74.2% (active).
For the compound `NCCCCCC(=O)N/N=C/c1ccc2nccnc2c1`, the inhibition is 16.6%.
For the compound `O=C(Cc1ccccc1)N/N=C/c1ccc(Cl)cc1Cl`, the inhibition is -13.9%.
With `COC(=O)/C=C\C(=O)Nc1cccc([N+](=O)[O-])c1` the figure was 107% (active).
With `Cc1ccc(COc2ccc(C(=O)NN)cc2)cc1` the figure was 0.74%; with `Cc1cc(C(=O)Nc2ccccc2N2CCOCC2)c2ccccc2n1`, 26.9%.
Take `COC(=O)c1ccc(COc2cc([N+](=O)[O-])cc3cccnc23)cc1`: the inhibition was 5.56%.
Regarding `C=CCN(C(=O)Nc1ccc2c(c1)nc(C)n2C)c1ccccc1`, the inhibition was -18.2%.
With `CS(=O)(=O)n1nc(-c2ccco2)nc1N`, the inhibition is 42.4%.
The result for `COc1ccc(-c2nn(C)c(=O)c3ccccc23)cc1CNC(=O)C1CCCCC1` reads 4.54%.
With `CC(c1ccco1)N(C(=O)Nc1ccccc1)C1CCCCC1` (configuration not stated) the figure was 36.4%.
On to `Cc1cc(C)c2cc(CN(Cc3nnnn3Cc3ccc(F)cc3)C3CCCC3)c(=O)[nH]c2c1`, for which the inhibition is 8.91%.
Take `O=C(CCCN1C(=O)/C(=C\c2ccco2)SC1=S)Nc1cccc2ccccc12`: the inhibition was 73.2% (active).
On to `COc1ccc2nc(NC(=O)NC3CCCCC3)sc2c1`, for which the inhibition is 26.1%.
With `O=C(Nc1ccc(CSc2ccccc2)cc1)c1ccc(CN2CCOCC2)cc1` the figure was 79.5% (active).
As for `Cc1cccc(C(=O)Nc2ccccc2N2CCN(c3ccc(F)cc3)CC2)c1`, the inhibition is 30.4%.
With `Cc1ccc(N2CCN(S(=O)(=O)c3ccc(F)cc3)CC2)c(C)c1` the figure was 47.5%.
Consider `CCc1ccccc1NC(=O)CSc1nnc(CCNC(=O)OC(C)(C)C)o1`, for which the inhibition is 15.9%.
With `CC(=O)Nc1ccc(S(=O)(=O)N2CCSCC2)cc1` the figure was -25.3%; with `CCOC(=O)c1c(C)[nH]c(=S)c(C#N)c1-c1ccccc1`, -25.2%; with `C=CCNC(=S)N/N=C/c1ccc(C)s1`, -20%.
With `CCCCCCCN=C(C)c1ccccc1O` the figure was -7.28%; with `CCOC(=O)c1ccc(NC(=O)c2nc[nH]c2C(=O)NCc2ccccc2)cc1`, 94.5% (active); with `CC1CC(C)(C)n2c(O)c(N=NC(N)=S)c3cccc1c32` (configuration not stated), 21.3%.
Consider `CCN(CC)CCn1cnc2c1c(=O)n(CCOC(=O)c1cc(OC)c(OC)c(OC)c1)c(=O)n2C`, for which the inhibition is -3.64%.
Take `O=C(CSc1nc2ccc([N+](=O)[O-])cc2[nH]1)c1ccc(Cl)cc1`: the inhibition was 78.4% (active).
The result for `Cc1ccc(F)cc1NC(=O)N1CCCN(c2ccc(C(F)(F)F)cn2)CC1` reads 1.83%.
Consider `O=C(CCCN1C(=O)/C(=C/c2ccco2)SC1=S)Nc1ccccc1`, for which the inhibition was 32.2%.
With `CS(=O)(=O)c1ccc2nc(NC(=O)c3ccc(N4CCCC4=O)cc3)sc2c1` the figure was -17%; with `CSc1ccccc1NC(=O)CN(C)CC(=O)Nc1ccc(Cl)cc1[N+](=O)[O-]`, 18.7%; with `CCCCCOc1ccc(/C=C/C(=O)NCCc2nc3ccccc3[nH]2)cc1OC`, 70.7% (active).
The result for `Cc1ccc(NC(=O)Nc2cccc(C(F)(F)F)c2)nc1` reads -25.1%; that for `N/C(=N\OC(=O)CCCC(=O)O)c1ncc(C(F)(F)F)cc1Cl`, 6.09%; that for `CN(CC(O)COc1ccc(S(=O)(=O)N2CCOCC2)cc1Cl)C1CCCCC1` (configuration not stated), 9.37%.
With `CCN(c1ccc(NC(=O)COC(=O)CCc2nc3ccccc3n2-c2ccccc2)cc1)C(C)C` the figure was 79% (active).
With `CCN(CC)S(=O)(=O)c1ccc(Cl)c(NC(=O)c2ccncc2)c1`, the inhibition is 4.4%.
The result for `COc1cccc(N2C(=O)CC(N3CCc4ccccc4C3)C2=O)c1` (configuration not stated) reads -8.87%.
`CCCCCCCC(=O)NC(Nc1ccccc1OC)C(Cl)(Cl)Cl` (configuration not stated): the inhibition was 87.9% (active).
Take `COc1cc(NC(=O)Nc2ccc(C)cc2)cc([N+](=O)[O-])c1`: the inhibition is 71.2% (active).
The result for `CCNC(=O)CCc1nc(-c2ccc(C)cc2)no1` reads 11.2%; that for `O=[N+]([O-])c1cc(Br)c(O)c(/C=N/Nc2nc3ccccc3s2)c1`, 17.5%; that for `COc1cccc(CNC(=O)c2n[nH]c3ccccc23)c1`, 15.2%.
Turning to `Cc1ccc2c(c1)c1ncn(Cc3ccc(F)cc3)c(=O)c1n2C`, the inhibition was 21.6%.
The result for `Cn1nccc1NC(=O)CC(CC(=O)O)c1ccccc1` (configuration not stated) reads 25.4%; that for `Cc1ccc2cc(/C=N/NC(=O)[C@@H]3CCCN3)c(Cl)nc2c1`, 13.2%; that for `COc1cccc(NC(=O)NCc2ccc(F)cc2)c1`, 5.22%.
Regarding `O=C(NC1CCCCC1)c1cc(C2CC2)on1`, the inhibition was 1.58%.

By inhibition is commonly meant the change of the read-out against control, counted positive when it falls.
